# PubChem BioAssay AID430 (Sanford-Burnham Center for Chemical Genomics, 2006)
# Out of some 63,000 compounds screened, about 1,100 (1.7%) were called active. Only a selection was taken, and actives are over-represented in it overall. Potency and affinity values are given separately. Unmarked numbers belong to inactive results. Cut-off read from the data, not from the text of the source: active = cytotoxicity above about 50%; inactive = the rest.
# Assay: HPDE-C7 pancreatic duct cell viability loss – fluorescence, HTS (AID 430);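 note: cells exposed to compound for 48 hours before viability readout; 0% = vehicle and 100% = reference cytotoxic drug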
# Settings: HPDE-C7 pancreatic duct cells viability, at 10 µM, hits give high values
row,SMILES,cytotoxicity
1,COc1ccc(NC(=O)c2ccc(COc3ccccc3Br)o2)cc1OC,36.6%
2,COc1ccc2nc(Nc3nc(C)c(CCC(C)C)c(=O)[nH]3)nc(C)c2c1,6.2%
3,COc1ccc(NC(=O)c2cccc(-n3cnnn3)c2)cc1,-1.7%
4,CCOc1cc(C2NC(=O)NC(C)=C2C(=O)OC(C)CC)cc(Br)c1O (centres undefined),3.2%
5,Cc1cc(NC(=O)CSc2nnc(Cn3c(=O)sc4ccccc43)n2-c2ccccc2C)no1,-24.2%
6,O=C(Nc1cc(Cl)ccc1O)c1cc2n(n1)C(C(F)(F)F)CC(c1ccc3c(c1)OCO3)N2 (centres undefined),-8.7%
7,Cn1c(Cn2nnc3ccccc32)nnc1SCC(=O)N1c2ccccc2CCc2ccccc21,-18%
8,O=C(c1ccco1)N(CCCN1CCOCC1)c1nc(-c2ccc(F)cc2)cs1,11.3%
9,COc1ccc(C2=CC(c3sccc3C)n3nnnc3N2)cc1 (centres undefined),12.4%
10,CCc1c(O)nc(SCC(=O)Nc2ccccc2)n(-c2ccccc2)c1=O,23%
11,CCCc1nn(C)c2c1C(c1cccnc1)C(C#N)=C(N)O2 (centres undefined),3.9%
12,CCOC(=O)c1ccc(N=c2sc(C(=O)OC)cc(=O)n2CCCN2CCOCC2)cc1,-17.7%
13,O=C(Nc1ccc(Cc2ccncc2)cc1)C1CC1,-38.5%
14,CCCCS(=O)CC(COCc1ccccc1)OC(=O)CSc1nc(C)cc(C)n1 (centres undefined),8.8%
15,Cc1c(NC(=O)Nc2cccc(Cl)c2)c(=O)n(-c2ccccc2)n1C,-2.1%
16,O=c1n(Cc2ccccc2Cl)c2sc3c(c2c2ncnn12)CCCC3,-20.8%
17,Cc1ccc2[nH]c3c(c2c1)CN(C(=O)CN1CCN(c2ccccc2F)CC1)CC3,14.7%
18,O=C(Nc1ccccc1)OCCOc1ccccc1,-17.6%
19,O=C(NCc1ccc(Cl)c(Cl)c1)c1ccco1,-4.6%
20,c1ccc2nc3c(nc2c1)sc1nc2ccccc2n13,-6.8%
21,Cc1nnc(SCCn2c(N3CCN(C)CC3)nc3c2c(=O)[nH]c(=O)n3C)s1,-9.1%
22,COC(=O)c1ccc(CSc2nc(N)cc(N)n2)cc1,-4.4%
23,CCC(O)c1cc2c(cc1NC(=O)c1ccc(C)cc1)OCCO2 (centres undefined),-1.6%
24,COc1ccc(-c2nnc(COc3ccc4ccccc4c3)o2)cc1OC,4.4%
25,O=C(c1ccc(S(=O)(=O)N2CCC(c3nc4ccccc4s3)CC2)cc1)N1CCOCC1,1.1%
26,Cc1cc(=O)c2cc(Cl)ccc2[nH]1,-15%
27,CCOC(=O)c1c(C)oc2c1c(C(c1cccnc1)N1CCN(C)CC1)c(O)c1ccccc12 (centres undefined),112% (active)
28,CC(=O)c1sc(Nc2nc3ccc(F)cc3s2)nc1C,58.8% (active)
29,CCOC(=O)CC(=O)CSc1nc2c(c(C)c1C#N)CCC2,52.6% (active)
